The campaign covered roughly 1,400 compounds. About 30 (2%) were called active. Not shown: some 15% with an inconclusive outcome. The sample as a whole holds a higher share of actives than the screen did. Values without a mark were called inactive. The call rests on the fitted dose curve; in most records, active means well fitted inhibition curve with a large enough effect; inconclusive means small, poorly fitted or top-dose-only effect; inactive means flat fitted curve, though single readings scatter.
Assay: Firefly Luciferase Counterscreen for Inhibitors of ATXN expression
Conditions: luminescence; series mostly up to 57.5 µM; activity change, negative = inhibition: at the top concentration
Description: University of Utah School of Medicine, Salt Lake City, Utah
Spinocerebellar ataxia type 2 (SCA2) is a multisystem neurodegenerative disease caused by a dominantly acting mutation leading to expansion of a polyQ domain in the ataxin-2 protein (ATXN2). SCA2 patients develop progressive ataxia and later lose function in other neuronal systems. Prominent parkinsonian signs develop in some patients. Like many neurodegenerative disorders, no symptomatic or disease-modifying treatments are known.
The primary objective of the proposed research is to identify compounds inhibiting ATXN2 expression and to test them for efficacy in SCA2 mouse models. We have developed a cell-based assay paired with an in vivo mouse model using identical luciferase expression constructs. This approach takes advantage of an ATXN2-luciferase transgene, with the luciferase gene flanked by the upstream and downstream portions of the ATXN2 gene. Here we describe a 5-7 dose quantitative high thoroughput screen (qHTS) for compounds lowering ATXN2 expression. We screened the NIH Molecular Libraries Small Molecule Repository (MLSMR) and NCGC's mechanistically annotated (MIPE) and drug repurposing (NPC) collections of compounds for lowering expression of an ATXN2-luciferase reporter in HEK-293 cells. The assay is a multiplexed cell viability assay to ensure target reduction in the absence of cytotoxicity. Secondary qHTS assays included a CMV-luciferase reporter expressed in HEK-293 cells as well as a biochemical assay using recombinant luciferase to detect inhibitors of the reporter enzyme. Compounds that inhibit ATXN2 expression but is not cytotoxic were selected for confirmatory and secondary screens.
PROTOCOL TABLE (as described by Inglese J, Shamu CE and Guy RK. 2007)
SEQUENCE No. (e.g., 1, 2, 3, etc.); […] (e.g., Cells, Incubation, Reagent, etc.); VALUE; DESCRIPTION.
2; Compounds; 23 nL; Kalypsis pintool (Wako USA) equipped with a 1536-well pin head.
3; Enzyme; 1 uL; recombinant firefly luciferase (prepared in 50 mM Tris HCl pH7.5, 10 mM MgCl2, 0.05% BSA, 0.01% Tween20) at final concentration of 10 nM. Wells containing buffer only were used as control (set as 100% inhibition when normalizing data).
4; Incubation; 10 min; room temperature.
5; Detection; Luminescence; Viewlux plate reader (PerkinElmer).
NOTES (numbers refer to Sequence numbers above)
1. Luciferase substrate is added to 1536 well, Greiner white assay plate. Evaporation was prevented by covering assay plates with metal lids containing holes to allow gas diffusion.
2. Compounds were added in a dose response manner with the final concentrations of 57, 11.4, 2.28, 0.46, 0.091, 0.018, 0.0037 uM. Vehicle-only plates, with DMSO being pin-transferred to columns 5-48, were inserted uniformly at the beginning and the end of each library to monitor and record any shifts in assay performance.
3. Recombinant firefly luciferase (10 nM final concentration) is added to the assay plate.
5. End-point luminescence is then measured on the Viewlux (PerkinElmer) imager equipped with a clear emission filter using a 2 sec exposure.
Inglese J, Shamu CE and Guy RK, Reporting data from high throughput screening of small molecule libraries, Nature Chemical Biology, 2007, 3(8): 438-441. doi.org/10.1038/nchembio0807-438.
With `COc1ccc(-c2oc3c(OC)c(OC)c(OC)c(O)c3c(=O)c2OC)cc1OC` the “activity change, negative = inhibition” value was -3.94%. With `COc1cc2nc(N(C)C)nc(N)c2cc1OC` the “activity change, negative = inhibition” value was -5.16%. In the case of `Cc1ccc(S(=O)(=O)N(C)C)cc1NC(=O)c1cncc(Br)c1`, the “activity change, negative = inhibition” value is reported as 3.55%. With `CCc1ccccc1OCC(=O)Nc1nc(-c2cccnc2)cs1` the “activity change, negative = inhibition” value was -8.34%. For `Cc1ccc(C(C)C)c(OCc2ccc(C(=O)N/N=C/c3ccc(O)cc3O)cc2)c1`, the “activity change, negative = inhibition” value was -15.1%. With `COc1ccccc1N(CC(=O)N/N=C/c1c(O)ccc2ccccc12)S(C)(=O)=O` the “activity change, negative = inhibition” value was -10.5%. With `O=C(CSc1n[nH]c(-c2ccccn2)n1)Nc1ccc(F)cc1` the “activity change, negative = inhibition” value was -11.7%. For `S=C(Nc1cc(Cl)ccc1Oc1ccccc1)N1CCN(c2ccccn2)CC1`, the “activity change, negative = inhibition” value was -1.6%. For `O=C(CSc1n[nH]c(-c2ccccn2)n1)Nc1ccccc1`, the “activity change, negative = inhibition” value was -13.1%. With `Cc1ccc2ccc(C(Nc3ccccn3)c3ccccc3)c(O)c2n1` (stereo unspecified) the “activity change, negative = inhibition” value was -7.07%. In the case of `O=C(Nc1cccc(Br)c1)c1cccc(OC(=S)N2CCOCC2)c1`, the “activity change, negative = inhibition” value is reported as -13.5%. In the case of `Cn1c(CO)cnc1SCC(=O)c1ccc(Br)cc1`, the “activity change, negative = inhibition” value is reported as -8.93%. In the case of `CCc1sc(C(=O)Nc2nc(-c3ccccn3)cs2)cc1C`, the Potency is reported as 6.31 µM (active). With `Cc1ccc(/C=C2/CNC/C(=C/c3ccc(C)cc3)C2=O)cc1` the “activity change, negative = inhibition” value was -13%. For `NC(Cc1ccc(F)cc1)c1csc(NC(=O)NC(c2ccccc2)c2ccccc2)n1` (stereo unspecified), the “activity change, negative = inhibition” value was 2.44%. With `Cc1nc2ccccc2c(=O)n1/N=C/c1cc(Br)ccc1O` the “activity change, negative = inhibition” value was -6.67%. For `COc1ccc(-c2csc(NC(=O)C3CCN(c4ncnc5sc(C)c(C)c45)CC3)n2)cc1OC`, the “activity change, negative = inhibition” value was -2.92%. In the case of `NS(=O)(=O)c1ccc(CCNc2ncnc3c2c(-c2ccccc2)cn3-c2ccc(F)cc2)cc1`, the “activity change, negative = inhibition” value is reported as -1.88%. For `Cn1ncc2c(N3CCN(c4ccc(Cl)c(Cl)c4)CC3)ncnc21`, the “activity change, negative = inhibition” value was -0.373%. For `Cc1ccc(OCCCC(=O)NNC(=O)c2ccccn2)cc1`, the “activity change, negative = inhibition” value was -1.95%. For `CC(C)[C@H](NC(=O)c1ccc(C(C)(C)C)cc1)C(=O)N1CCN(Cc2ccc3c(c2)OCO3)CC1`, the “activity change, negative = inhibition” value was -0.972%. With `O=S(=O)(c1ccc(F)cc1)c1snnc1-c1ccccc1` the “activity change, negative = inhibition” value was 1.44%. In the case of `COc1ccc(/C=C2\SC(=S)N(CCCC(=O)Nc3ccccn3)C2=O)cc1OC`, the “activity change, negative = inhibition” value is reported as -8.48%. For `Cc1nc2ccccc2n1/N=C/c1ccc([N+](=O)[O-])o1`, the “activity change, negative = inhibition” value was -2.11%. With `CCCC(=O)N1CCCC(c2cc(C(=O)Nc3ccccc3)no2)C1` (stereo unspecified) the Potency was 1.41 µM (active). For `COc1ccc(CNC(=O)Nc2nc(C(N)Cc3ccc(Cl)cc3)cs2)cc1` (stereo unspecified), the “activity change, negative = inhibition” value was -1.52%. For `O=C(NC1=CC(=O)c2ccccc2C1=O)c1ccccc1`, the Potency was 12.6 µM (active). With `COc1ccc(CC(N)c2csc(NC(=O)c3ccccc3OC)n2)cc1` (stereo unspecified) the “activity change, negative = inhibition” value was -15.2%. In the case of `Cc1nc2c(OCc3ccc(C#N)cc3)cccn2c1N(C)Cc1cccs1`, the “activity change, negative = inhibition” value is reported as 0.28%. For `CCCCOC(=O)/C=C\C(=O)NC(N)=O`, the “activity change, negative = inhibition” value was 1.17%. For `COc1ccc(C(NC(C)=O)c2cc(Cl)c3cccnc3c2O)cc1OC` (stereo unspecified), the “activity change, negative = inhibition” value was -18.1%. For `O=C(CCCOc1ccc(Cl)cc1Cl)N/N=C/c1ccccc1O`, the “activity change, negative = inhibition” value was -14.6%. For `COCCCNCCCOc1ccc(Cl)cc1C(C)(C)C`, the “activity change, negative = inhibition” value was 1.71%. With `Cc1nc2c(OCc3ccc(C(F)(F)F)cc3)cccn2c1N(C)C(=O)CCC1CCCC1` the “activity change, negative = inhibition” value was -4.05%. In the case of `O=C(Nc1nc(-c2ccccn2)cs1)c1ccc(F)c(S(=O)(=O)N2CCOCC2)c1`, the “activity change, negative = inhibition” value is reported as -19.5%. With `Clc1ccc2nc(-c3ccccn3)c(Nc3ccc4c(c3)OCO4)n2c1` the “activity change, negative = inhibition” value was -0.752%. For `Cc1cccc(C(=O)N/N=C2\CS(=O)(=O)N(C)c3ccsc32)c1`, the “activity change, negative = inhibition” value was -9.38%. For `C[C@@H](CN1C2=NC[C@H](Cc3ccccc3)N2C[C@H]1Cc1ccc(O)cc1)NC(=O)CCC1CCCCC1`, the “activity change, negative = inhibition” value was 1.67%. With `CCc1nc2c(OCc3ccc(Cl)cc3)cccn2c1N(C=O)Cc1ccc(OC)cc1` the “activity change, negative = inhibition” value was -3.69%. With `CC1(C(=O)Nc2cnc3ccccc3c2)CCN1C(=O)c1ccccc1CCc1ccccc1` (stereo unspecified) the “activity change, negative = inhibition” value was -1.11%. In the case of `Cc1ccc(C2CC(=O)Nc3c2ccc2ccccc32)cc1[N+](=O)[O-]` (stereo unspecified), the “activity change, negative = inhibition” value is reported as -4.69%. In the case of `Oc1c(C(Nc2cccc(C(F)(F)F)c2)c2ccncc2)ccc2cccnc12` (stereo unspecified), the “activity change, negative = inhibition” value is reported as 0.225%. In the case of `COC(=O)c1c(NC(=O)c2ccc([N+](=O)[O-])o2)sc2c1CCN(C(C)C)C2`, the “activity change, negative = inhibition” value is reported as 0.611%. For `O=C(N/N=C/c1cc([N+](=O)[O-])ccc1O)c1c[nH]c2ccccc12`, the “activity change, negative = inhibition” value was -4.35%. In the case of `CC(=O)Oc1ccc(N(C(C)=O)S(=O)(=O)c2ccc(Cl)cc2)c2ccccc12`, the “activity change, negative = inhibition” value is reported as -17.1%. For `Cc1cc([N+](=O)[O-])nn1Cc1ccc(C(=O)N/N=C/c2ccc(O)cc2O)cc1`, the “activity change, negative = inhibition” value was 6.39%. In the case of `Cc1ccc(N=Nc2ccc(O)c3ncccc23)cc1`, the “activity change, negative = inhibition” value is reported as 3.5%. In the case of `COc1cccc(NC(=S)/C(=C(\[O-])c2cc(C)n(-c3ccccc3F)c2C)[n+]2ccc(N(C)C)cc2)c1`, the Potency is reported as 15.8 µM (active). For `COc1ccc(Cc2[nH]n3c(=O)cc(C(C)C)nc3c2-c2ccccc2)cc1`, the “activity change, negative = inhibition” value was -12.5%. With `CC(Oc1ccc(F)cc1)C(=O)Nc1nc(-c2ccccn2)cs1` (stereo unspecified) the “activity change, negative = inhibition” value was -4.9%. For `CCCCn1c(=N)n(CCOc2ccc(C)cc2)c2ccccc21`, the “activity change, negative = inhibition” value was 2.78%.

From PubChem BioAssay AID1745846 (National Center for Advancing Translational Sciences (NCATS), 2022)
On the % scale 0 is the no-effect control and ±100 the full control effect; potency means the concentration at half of the fitted maximal effect.
